From PubChem BioAssay AID1159580 (chemical genetic matrix, 2015)
The campaign covered roughly 5,500 compounds. About 2,000 (36%) were called active. Another 18% or so got no clear call; they are omitted. Rule as the data show it: active = normalized growth mostly below about 0.91 (no sharp cut-off); inconclusive = no clear call, values can overlap the other calls; inactive = mostly above about 0.92. The list shows a part of the results.

Assay: chemical genetic growth profiling, strain panel (AID 1159580);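 also: tested at 20 µM; growth read once vehicle control cultures reached saturation at 30 °C; 1 = growth at the plate median or of vehicle wells; lower values mean less growth of the strain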
Conditions: S. cerevisiae deletion strains, growth OD
[1] = locus YHR030C, strain SLT2, stronger effect = lower value
[2] = locus YHR079C, strain IRE1, stronger effect = lower value
[3] = locus YJL095W, strain BCK1, stronger effect = lower value
[4] = locus YJR066W, strain TOR1, stronger effect = lower value
[5] = locus YLR113W, strain HOG1, stronger effect = lower value
[6] = locus YNL183C, strain NPR1, stronger effect = lower value
[7] = locus YOR231W, strain MKK1, stronger effect = lower value
[8] = locus YPL256C, strain CLN2, stronger effect = lower value

Measured: normalized growth

CCCCCCCCCCOc1cc2c(=O)c(C(=O)OCC)c[nH]c2cc1OCC
inactive: [1] 1 | [2] 0.989 | [3] 0.978 | [4] 0.962 | [5] 0.942 | [6] 0.971 | [7] 0.977 | [8] 0.993

CCCOc1ccc(C(=O)OCCN(CC)CC)cc1N
inactive: locus YAL021C, strain ccr4, stronger effect = lower value 0.979 | locus YAL026C, strain drs2, stronger effect = lower value 1.01 | locus YAL030W, strain snc1, stronger effect = lower value 1 | locus YBL061C, strain skt5, stronger effect = lower value 1 | locus YBR009C, strain hhf1, stronger effect = lower value 1.03 | locus YBR023C, strain chs3, stronger effect = lower value 1.02 | locus YBR171W, strain sec66, stronger effect = lower value 1.02 | locus YBR231C, strain swc5, stronger effect = lower value 1.01 | locus YBR279W, strain paf1, stronger effect = lower value 1.01 | locus YCL011C, strain gbp2, stronger effect = lower value 1 | locus YCL016C, strain dcc1, stronger effect = lower value 1 | locus YCL061C, strain MRC1, stronger effect = lower value 1 | locus YCL069W, strain vba3, stronger effect = lower value 0.999 | locus YCR088W, strain abp1, stronger effect = lower value 1.01 | locus YDL005C, strain med2, stronger effect = lower value 1.01 | locus YDL040C, strain nat1, stronger effect = lower value 1 | locus YDR001C, strain nth1, stronger effect = lower value 1 | locus YDR069C, strain doa4, stronger effect = lower value 1.01 | locus YDR137W, strain rgp1, stronger effect = lower value 1.04 | locus YDR159W, strain sac3, stronger effect = lower value 1.02 | locus YDR195W, strain ref2 0.964 | locus YDR297W, strain sur2, stronger effect = lower value 1 | locus YDR334W, strain swr1, stronger effect = lower value 0.995 | locus YDR335W, strain msn5, stronger effect = lower value 1 | locus YDR392W, strain spt3, stronger effect = lower value 1.02 | locus YEL003W, strain gim4, stronger effect = lower value 1.01 | locus YEL037C, strain rad23, stronger effect = lower value 0.979 | locus YEL061C, strain CIN8 (second series), stronger effect = lower value 1 | locus YER015W, strain faa2, stronger effect = lower value 1.03 | locus YER016W, strain bim1, stronger effect = lower value 1 | locus YER111C, strain swi4, stronger effect = lower value 0.999 | locus YER155C, strain BEM2 (second series), stronger effect = lower value 1 | locus YFR010W, strain ubp6, stronger effect = lower value 0.996 | locus YGL167C, strain pmr1, stronger effect = lower value 1.01 | locus YGL173C, strain kem1, stronger effect = lower value 1 | locus YGL227W, strain vid30, stronger effect = lower value 1 | locus YGL240W, strain doc1, stronger effect = lower value 1.02 | locus YGL253W, strain hxk2, stronger effect = lower value 1.01 | locus YHR013C, strain ard1, stronger effect = lower value 1.01 | locus YHR027C, strain rpn1, stronger effect = lower value 1 | [1] 1.05 | [2] 1.04 | locus YHR142W, strain chs7, stronger effect = lower value 0.981 | locus YJL092W, strain hpr5, stronger effect = lower value 1 | locus YJL095W, strain BCK1 (second series), stronger effect = lower value 1 | [3] 1 | locus YJL115W, strain asf1, stronger effect = lower value 1 | locus YJL129C, strain trk1, stronger effect = lower value 0.995 | locus YJL154C, strain vps35, stronger effect = lower value 1.01 | locus YJL164C, strain tpk1, stronger effect = lower value 0.999 | locus YJL166W, strain qcr8, stronger effect = lower value 1 | locus YJL187C, strain SWE1, stronger effect = lower value 1 | [4] 0.972 | locus YKL160W, strain elf1, stronger effect = lower value 0.989 | locus YKR026C, strain gcn3, stronger effect = lower value 0.984 | locus YKR091W, strain srl3, stronger effect = lower value 1 | locus YLL001W, strain dnm1, stronger effect = lower value 1.01 | locus YLL026W, stronger effect = lower value 1.01 | locus YLL041C, strain sdh2, stronger effect = lower value 0.998 | locus YLR027C, strain aat2, stronger effect = lower value 1 | [5] 0.968 | locus YLR221C, strain rsa3, stronger effect = lower value 1 | locus YLR258W, strain gsy2, stronger effect = lower value 1.01 | locus YLR262C, strain YPT6 (second series), stronger effect = lower value 1.01 | locus YLR320W, strain mms22, stronger effect = lower value 1.02 | locus YLR342W, strain FKS1, stronger effect = lower value 0.999 | locus YLR357W, strain rsc2, stronger effect = lower value 1.01 | locus YLR370C, strain arc18, stronger effect = lower value 1.01 | locus YLR384C, strain iki3, stronger effect = lower value 1 | locus YML120C, strain ndi1, stronger effect = lower value 1.01 | locus YMR058W, strain fet3, stronger effect = lower value 1.01 | locus YMR125W, strain sto1, stronger effect = lower value 1.02 | locus YMR129W, stronger effect = lower value 1.01 | locus YMR205C, strain PFK2, stronger effect = lower value 1.04 | locus YMR231W, strain pep5, stronger effect = lower value 1 | locus YNL071W, strain lat1, stronger effect = lower value 1 | [6] 0.966 | locus YNL209W, strain ssb2, stronger effect = lower value 1 | locus YNL248C, strain rpa49, stronger effect = lower value 0.971 | locus YNL322C, strain KRE1 (second series), stronger effect = lower value 1.01 | locus YNR049C, strain mso1, stronger effect = lower value 1 | locus YOR001W, strain rrp6, stronger effect = lower value 0.984 | locus YOR070C, strain gyp1, stronger effect = lower value 1.02 | locus YOR080W, strain dia2, stronger effect = lower value 1 | locus YOR083W, strain WHI5, stronger effect = lower value 0.986 | locus YOR106W, strain vam3, stronger effect = lower value 0.994 | [7] 1.03 | locus YOR265W, strain rbl2, stronger effect = lower value 1 | locus YOR270C, strain vph1, stronger effect = lower value 1.04 | locus YOR290C, strain snf2, stronger effect = lower value 1.01 | locus YPL051W, strain arl3, stronger effect = lower value 0.997 | locus YPL078C, strain atp4, stronger effect = lower value 0.98 | locus YPL106C, strain sse1, stronger effect = lower value 1.01 | locus YPL240C, strain hsp82, stronger effect = lower value 0.988 | [8] 1.02
